Outcome data for five compounds are collected here from PubChem BioAssay (EPA / NIEHS).

Structures are written as SMILES. Results filed as inconclusive are left out. The source made the active and inactive calls. Rule for the calls, unless noted: active = hit-call score of the fitted dose curve at least 0.9, where 1 is the maximum; inconclusive = response in the unintended direction; inactive = score below 0.9.

Test [1] has as its target Retinoic acid receptor RXR-alpha (Homo sapiens) (UniProt P19793). Put plainly: TOX21_TR_RXR_BLA_Antagonist_Followup_ratio: Tox21 Thyroid Hormone Receptor beta Retinoid X Receptor alpha (RXRa) Antagonism Beta-lactamase (BLA) Follow-Up Assay, Ratio (AID 2283972). Summed up:
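HEK293T RXRa-bla, 2% charcoal-stripped FBS medium, 16 h compound exposure at 37C, qHTS 11 conc x3. CCF4 FRET ratio ch2/ch1 (460:530), DMSO = baseline, loss-of-signal fit.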

Test [2] shares this target. The experiment in a line: TOX21_TR_RXR_BLA_Agonist_Followup_ratio: Tox21 Thyroid Hormone Receptor beta Retinoid X Receptor alpha (RXRa) Agonism Beta-lactamase (BLA) Follow-Up Assay, Ratio (AID 2283968). The procedure, abridged:
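HEK293T RXRa-bla, qHTS; cpd 11-pt conc. in triplicate, 16 h 37C/5% CO2; CCF4-AM 2 h RT; ratio 460:530 nm; agonist direction vs DMSO; 9-cis retinoic acid as positive control.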

The nature of test [3]: TOX21_TR_RXR_BLA_Agonist_Followup_viability: Viability Assessment in the Tox21 Thyroid Hormone Receptor beta Retinoid X Receptor alpha (RXRa) Agonism Beta-lactamase (BLA) Follow-Up Assay (AID 2283970). Summed up: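 Cells: HEK293T RXRa-UAS-bla, 2,500/well; medium phenol red-free DMEM + 2% charcoal-stripped FBS; 16h, 37C/5% CO2; qHTS concentration series. Read: CellTiter-Glo luminescence (ATP); bidirectional fit, DMSO = baseline.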

Test [4] in a line: CCTE_Harrill_HTTr_Viability_DMEM_6hr: (Pilot) CCTE's 6-hour Cell Viability Assessment for the High-Throughput Transcriptomics (HTTr) Platform, in MCF-7 cells cultured in DMEM + 10% fetal bovine serum, Harrill Lab (AID 2283973; active = hit-call score of the fitted dose curve at least 0.9, where 1 is the maximum; inactive = score below 0.9). The procedure, abridged:
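MCF-7 cells in DMEM + 10% FBS, eight-point dilution series, 6 h exposure. Membrane integrity by propidium iodide exclusion with high-content imaging; bidirectional fit versus DMSO.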

Test [5] is described as follows: CCTE_Harrill_HTTr_Viability_DMEM_12hr: (Pilot) CCTE's 12-hour Cell Viability Assessment for the High-Throughput Transcriptomics (HTTr) Platform, in MCF-7 cells cultured in DMEM + 10% fetal bovine serum, Harrill Lab (AID 2283974; active = hit-call score of the fitted dose curve at least 0.9, where 1 is the maximum; inactive = score below 0.9). The procedure, abridged:
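MCF-7 cells in DMEM + 10% FBS exposed 12 h to an eight-point dilution series; membrane integrity scored by propidium iodide exclusion with high-content imaging, bidirectional fitting versus DMSO.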

Test [6] can be described thus: CCTE_Harrill_HTTr_Viability_DMEM_24hr: (Pilot) CCTE's 24-hour Cell Viability Assessment for the High-Throughput Transcriptomics (HTTr) Platform, in MCF-7 cells cultured in DMEM + 10% fetal bovine serum, Harrill Lab (AID 2283975; active = hit-call score of the fitted dose curve at least 0.9, where 1 is the maximum; inactive = score below 0.9). The procedure, abridged: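 MCF-7 cells in DMEM with 10% FBS exposed for 24 hours to an eight-point dilution series. Membrane integrity by propidium iodide exclusion with high content imaging; bidirectional fit against DMSO.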

Test [7] is described as follows: CCTE_Harrill_HTTr_Viability_PRF_DMEM_6hr: (Pilot) CCTE's 6-hour Cell Viability Assessment for the High-Throughput Transcriptomics (HTTr) Platform, in MCF-7 cells cultured phenol red-free DMEM + 10% charcoal-stripped fetal bovine serum, Harrill Lab (AID 2283976; active = hit-call score of the fitted dose curve at least 0.9, where 1 is the maximum; inactive = score below 0.9). The procedure, abridged: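 MCF-7 cells in phenol red-free DMEM with 10% charcoal-stripped FBS exposed 6 hours to an eight-point dilution series. Propidium iodide exclusion imaged; curves fitted bidirectionally against DMSO.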

Test [8] in a line: CCTE_Harrill_HTTr_Viability_PRF_DMEM_12hr: (Pilot) CCTE's 12-hour Cell Viability Assessment for the High-Throughput Transcriptomics (HTTr) Platform, in MCF-7 cells cultured in phenol red-free DMEM + 10% charcoal-stripped fetal bovine serum, Harrill Lab (AID 2283977; active = hit-call score of the fitted dose curve at least 0.9, where 1 is the maximum; inactive = score below 0.9). From the text:
This is a cell-based assay that evaluates cell viability using high content imaging to evaluate membrane integrity using propidium iodide dye exclusion in a 384 well format.One of seven assay components measured from the CCTE_Harrill_HTTr_Viability assay. This was part of a pilot experiment. This is a cell-based assay that evaluates cell viability in MCF-7 cells cultured in phenol red-free DMEM + 10% charcoal-stripped fetal bovine serum. High content imaging is used to evaluate membrane integrity using propidium iodide dye exclusion. Measurements are taken at 12 hours after chemical dosing in 384-well format.The assay component endpoint CCTE_Harrill_HTTr_Viability_PRF_DMEM_12hr was analyzed with bidirectional fitting relation to DMSO as the negative control and baseline of activity. Using a type of viability reporter to understand changes in cytotoxicity, gain-of-signal activity can be used to evaluate membrane integrity using propidium iodide dye exclusion. To generalize the intended target to other relatable targets, this assay endpoint is annotated to cell cycle, where the subfamily is cytotoxicity.
Chemicals were tested in MCF7 cells in an eight point dilution series with a twelve hour exposure duration.

A short description of test [9]: CCTE_Harrill_HTTr_Viability_PRF_DMEM_24hr: (Pilot) CCTE's 24-hour Cell Viability Assessment for the High-Throughput Transcriptomics (HTTr) Platform, in MCF-7 cells cultured in phenol red-free DMEM + 10% charcoal-stripped fetal bovine serum, Harrill Lab (AID 2283980; active = hit-call score of the fitted dose curve at least 0.9, where 1 is the maximum; inactive = score below 0.9). The procedure, abridged:
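MCF-7 cells in phenol red-free DMEM with 10% charcoal-stripped FBS, eight-point dilution series, 24 h exposure. Membrane integrity by propidium iodide exclusion with high content imaging; bidirectional fit vs DMSO.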

Test [10] is described as follows: TOX21_TR_RXR_BLA_Antagonist_Followup_viability: Viability Assessment in the Tox21 Thyroid Hormone Receptor beta Retinoid X Receptor alpha (RXRa) Antagonism Beta-lactamase (BLA) Follow-Up Assay (AID 2283979). Summed up: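 RXRa-bla HEK293T cells (2,500/well, phenol red-free DMEM, 2% charcoal-stripped FBS) were attached 5 h, then exposed to compounds at 11 concentrations in triplicate for 16 h at 37C. Viability measured by CellTiter-Glo ATP luminescence, bidirectional fitting versus DMSO.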

Chain of Retinoic acid receptor RXR-alpha (Homo sapiens) (P19793 whole entry, looked up): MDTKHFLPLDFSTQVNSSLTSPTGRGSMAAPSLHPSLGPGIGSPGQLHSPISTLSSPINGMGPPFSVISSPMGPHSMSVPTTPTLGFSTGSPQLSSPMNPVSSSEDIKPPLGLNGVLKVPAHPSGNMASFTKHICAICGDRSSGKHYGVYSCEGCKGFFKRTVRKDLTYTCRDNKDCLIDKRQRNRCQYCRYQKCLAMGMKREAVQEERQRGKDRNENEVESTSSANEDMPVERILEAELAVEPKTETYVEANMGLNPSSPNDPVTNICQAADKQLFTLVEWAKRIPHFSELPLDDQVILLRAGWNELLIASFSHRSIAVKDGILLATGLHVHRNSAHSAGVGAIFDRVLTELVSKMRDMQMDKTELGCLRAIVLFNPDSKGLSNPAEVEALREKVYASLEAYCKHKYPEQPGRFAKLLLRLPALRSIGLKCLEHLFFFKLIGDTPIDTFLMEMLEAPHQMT

With `COc1cc2c(c(OC)c1OC)-c1ccc(OC)c(=O)cc1[C@@H](NC(C)=O)CC2`, in test [1], the result was inactive.

For the compound `Cn1c(=O)c2[nH]cnc2n(C)c1=O`, the result in test [2] and in [3] was inactive.

As to `CC(C)C(=O)Nc1ccc([N+](=O)[O-])c(C(F)(F)F)c1`, the result in test [4], in test [5], in test [6], in test [7], in [8] and in [9] was inactive.

Turning to `Cc1nccn1-c1ccc(Sc2cccc(C3(C(N)=O)CCOCC3)c2)cc1`, the outcome in test [1] and in [10] was inactive.

For the compound `O=c1[nH]cnc2c1ncn2[C@H]1CC[C@@H](CO)O1`, the result in test [2] and in test [3] was inactive.
